Common to all, as to test: log2 fold change, soluble protein after heating vs DMSO (PISA); higher = thermal stabilisation; K562 cells, 10 uM, 30 min; active = over 0.2 and 3.5 SD of the protein, either way, in both replicates (recomputed)
Compound in experiment [1]: CC[C@@H]1C(=O)N(C)c2cnc(Nc3ccc(C(=O)NC4CCN(C)CC4)cc3OC)nc2N1C1CCCC1
An outline of the steps:
(§1)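 For each measurement, 10 μM compound was applied for 30 min to K562 cells at 2×10^6 cells/mL. Aliquots were heated for 3 min across 48°C-58°C, pooled, and extracted in PBS with 0.5% NP-40 at 4°C; the supernatant after 21,000xg for 90 min was soluble protein. This was quantified by TMTpro 16plex LC-MS/MS with channel sums equalised, and thermal stability was reported relative to control samples from duplicates, on a log2 fold-change scale.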

Compound in another experiment: CC[C@@H]1C(=O)N(C)c2cnc(Nc3ccc(C(=O)N[C@H]4CC[C@H](N5CCN(CC6CC6)CC5)CC4)cc3OC)nc2N1C(C)C [volasertib]
The gist of the method: as §1

Compound in experiment [2]: CC[C@H](C)N1C=C(C2=C(C=C(C=C21)C3=CN=C(C=C3)N4CCNCC4)C(=O)NCC5=C(C=C(NC5=O)C)C)C
The gist of the method: as §1

Compound in another experiment: CC[C@H](C)[C@@H](C(=O)N[C@@H]([C@@H](C)O)C(=O)N[C@@H](CC(C)C)C(=O)[C@]1(CO1)C)NC(=O)[C@H]([C@@H](C)CC)N(C)C(=O)C [epoxomicin]
An outline of the steps:
as §1

Compound in experiment [3]: CCn1c(C(=O)N(C2CC2)C2CC2)cc2c3c(ncn3C)c(Nc3cc(C)n(C)n3)nc21
The gist of the method:
as §1

Compound in experiment [4]: CCn1cc(-c2ccnc3[nH]c(-c4cccc(CN(C)C)c4)cc23)c(-c2ccc(NC(=O)N(C)C)cc2)n1
An outline of the steps: as §1

Compound in experiment [5]: CN(C)CC(=O)Nc1ccc2[nH]c(=O)c3ccccc3c2c1
An outline of the steps:
as §1

Compound in another experiment: CN(CCOC1=CC=C(C=C1)C[C@H]2C(=O)NC(=O)S2)C3=CC=CC=N3 (racemic) [rosiglitazone]
An outline of the steps: as §1

Compound in experiment [6]: CN1C2=C(C3=C1C(=O)N(N=C3)CC4=CC(=CC=C4)N)SC(=C2)S(=O)C
An outline of the steps:
as §1

Compound in experiment [7]: CN1CCC(CNc2ccc3ncc(-c4cccc(OC(F)(F)F)c4)n3n2)CC1
An outline of the steps:
as §1

Compound in a further experiment: CN1CCN(CCOc2cc(OC3CCOCC3)c3c(Nc4c(Cl)ccc5c4OCO5)ncnc3c2)CC1 [saracatinib]
The gist of the method:
as §1

Compound in a further experiment: CN1CCN(c2nc(C3=C(c4c[nH]c5ccccc45)C(=O)NC3=O)c3ccccc3n2)CC1 [sotrastaurin]
An outline of the steps: as §1

Compound in the next experiment: CN1CC[C@H](c2c(O)cc(O)c3c(=O)cc(-c4ccccc4Cl)oc23)[C@H](O)C1 [alvocidib]
The gist of the method: as §1

Compound in the next experiment: CN1CCc2c(c3ccccc3n2Cc2ccc(C(=O)NO)cc2)C1 [Tubastatin A]
The gist of the method: as §1

Compound in experiment [8]: CNC(=O)C1=CC=CC=C1NC2=NC(=NC=C2Cl)NC3=C(C=C(C=C3)N4CCOCC4)OC
The gist of the method: as §1

Compound in another experiment: CNC(=O)c1ccc(Nc2ncc(C(F)(F)F)c(NCc3nccnc3N(C)S(C)(=O)=O)n2)cc1 [defactinib]
An outline of the steps: as §1

Compound in another experiment: CNCc1ccc(-c2[nH]c3cc(F)cc4c3c2CCNC4=O)cc1 [rucaparib]
An outline of the steps: as §1

Compound in experiment [9]: CNc1nc(-c2ccc3c(N)n[nH]c3c2)cc(N2C[C@@H](C(=O)NC3CCCCC3)CC[C@H]2C)n1
An outline of the steps:
as §1

Compound in another experiment: COC(=O)N[C@@H](C)CNc1nccc(-c2cn(C(C)C)nc2-c2cc(Cl)cc(NS(C)(=O)=O)c2F)n1 [encorafenib]
The gist of the method:
as §1

Compound in experiment [10]: COC(=O)[C@H](CCSC)NC(=O)C1=C(C=C(C=C1)NC[C@H](CS)N)C2=CC=CC=C2
The gist of the method:
as §1

Targets with a hit are over-represented here; the source holds about 7,900 in all. About 0.6% of all pairs of compound and target were hits. Unmarked numbers belong to inactive results.

Chain of UniProt P84157 (P84157 whole entry, looked up): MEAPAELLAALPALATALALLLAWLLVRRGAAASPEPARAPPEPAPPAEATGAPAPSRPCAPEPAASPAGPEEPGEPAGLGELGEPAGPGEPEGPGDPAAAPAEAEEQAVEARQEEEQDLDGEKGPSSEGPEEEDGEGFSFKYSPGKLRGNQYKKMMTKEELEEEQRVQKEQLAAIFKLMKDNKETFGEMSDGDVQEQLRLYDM
Chain of UniProt Q9H3P2 (Q9H3P2 whole entry, looked up): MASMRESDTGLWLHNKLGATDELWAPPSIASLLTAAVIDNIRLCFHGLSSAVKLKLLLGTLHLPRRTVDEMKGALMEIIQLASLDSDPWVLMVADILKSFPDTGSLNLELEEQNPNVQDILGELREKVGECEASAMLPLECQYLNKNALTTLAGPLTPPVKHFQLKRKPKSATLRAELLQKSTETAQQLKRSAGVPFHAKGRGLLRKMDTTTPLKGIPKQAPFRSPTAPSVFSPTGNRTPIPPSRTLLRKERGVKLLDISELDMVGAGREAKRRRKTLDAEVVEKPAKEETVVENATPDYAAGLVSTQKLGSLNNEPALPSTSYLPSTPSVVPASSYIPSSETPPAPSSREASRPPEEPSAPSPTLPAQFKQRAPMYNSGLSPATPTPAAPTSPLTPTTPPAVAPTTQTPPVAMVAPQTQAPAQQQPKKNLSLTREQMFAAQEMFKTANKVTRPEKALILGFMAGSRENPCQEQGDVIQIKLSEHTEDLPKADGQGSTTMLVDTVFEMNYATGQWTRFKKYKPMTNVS
Chain of UniProt Q96MF7 (Q96MF7 whole entry, looked up): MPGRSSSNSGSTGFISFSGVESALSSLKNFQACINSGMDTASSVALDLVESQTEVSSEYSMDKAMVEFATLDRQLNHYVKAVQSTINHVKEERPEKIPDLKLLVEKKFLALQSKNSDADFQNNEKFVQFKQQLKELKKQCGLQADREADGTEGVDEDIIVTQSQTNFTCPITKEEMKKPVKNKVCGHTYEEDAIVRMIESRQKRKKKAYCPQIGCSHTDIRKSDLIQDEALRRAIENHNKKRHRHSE
Chain of UniProt P03905 (P03905 whole entry, looked up): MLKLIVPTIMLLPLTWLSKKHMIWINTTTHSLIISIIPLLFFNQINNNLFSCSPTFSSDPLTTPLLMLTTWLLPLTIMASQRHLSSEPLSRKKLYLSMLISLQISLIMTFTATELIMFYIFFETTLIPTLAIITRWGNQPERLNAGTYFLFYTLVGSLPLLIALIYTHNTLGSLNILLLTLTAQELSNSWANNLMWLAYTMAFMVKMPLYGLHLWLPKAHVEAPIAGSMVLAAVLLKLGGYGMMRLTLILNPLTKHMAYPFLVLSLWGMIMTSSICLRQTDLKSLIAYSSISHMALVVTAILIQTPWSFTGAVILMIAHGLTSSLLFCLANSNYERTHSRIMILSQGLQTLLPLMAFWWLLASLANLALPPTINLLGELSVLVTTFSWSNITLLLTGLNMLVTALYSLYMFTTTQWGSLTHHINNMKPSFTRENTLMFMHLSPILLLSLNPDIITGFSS
Chain of UniProt P46087 (P46087 whole entry, looked up): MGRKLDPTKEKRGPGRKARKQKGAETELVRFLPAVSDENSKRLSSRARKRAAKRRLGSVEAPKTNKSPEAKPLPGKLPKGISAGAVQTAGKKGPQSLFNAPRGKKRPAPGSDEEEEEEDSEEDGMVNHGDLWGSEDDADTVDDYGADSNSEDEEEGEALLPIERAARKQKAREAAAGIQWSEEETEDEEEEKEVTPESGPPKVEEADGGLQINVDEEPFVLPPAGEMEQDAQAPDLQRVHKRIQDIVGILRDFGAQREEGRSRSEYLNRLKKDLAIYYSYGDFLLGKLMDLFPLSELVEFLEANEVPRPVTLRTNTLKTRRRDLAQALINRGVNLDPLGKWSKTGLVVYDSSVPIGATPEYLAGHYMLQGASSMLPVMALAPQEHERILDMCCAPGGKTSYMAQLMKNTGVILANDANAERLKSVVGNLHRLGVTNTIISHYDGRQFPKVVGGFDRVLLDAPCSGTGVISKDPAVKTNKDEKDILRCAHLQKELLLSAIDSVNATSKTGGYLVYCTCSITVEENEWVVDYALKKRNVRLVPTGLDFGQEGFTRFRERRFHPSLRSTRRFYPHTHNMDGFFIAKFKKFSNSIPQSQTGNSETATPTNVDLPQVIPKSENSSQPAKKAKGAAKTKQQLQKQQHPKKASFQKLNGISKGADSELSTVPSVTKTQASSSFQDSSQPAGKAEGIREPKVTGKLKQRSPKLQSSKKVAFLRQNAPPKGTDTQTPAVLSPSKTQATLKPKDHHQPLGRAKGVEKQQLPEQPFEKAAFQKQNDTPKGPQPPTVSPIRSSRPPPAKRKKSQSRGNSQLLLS
Chain of UniProt Q6VY07 (Q6VY07 whole entry, looked up): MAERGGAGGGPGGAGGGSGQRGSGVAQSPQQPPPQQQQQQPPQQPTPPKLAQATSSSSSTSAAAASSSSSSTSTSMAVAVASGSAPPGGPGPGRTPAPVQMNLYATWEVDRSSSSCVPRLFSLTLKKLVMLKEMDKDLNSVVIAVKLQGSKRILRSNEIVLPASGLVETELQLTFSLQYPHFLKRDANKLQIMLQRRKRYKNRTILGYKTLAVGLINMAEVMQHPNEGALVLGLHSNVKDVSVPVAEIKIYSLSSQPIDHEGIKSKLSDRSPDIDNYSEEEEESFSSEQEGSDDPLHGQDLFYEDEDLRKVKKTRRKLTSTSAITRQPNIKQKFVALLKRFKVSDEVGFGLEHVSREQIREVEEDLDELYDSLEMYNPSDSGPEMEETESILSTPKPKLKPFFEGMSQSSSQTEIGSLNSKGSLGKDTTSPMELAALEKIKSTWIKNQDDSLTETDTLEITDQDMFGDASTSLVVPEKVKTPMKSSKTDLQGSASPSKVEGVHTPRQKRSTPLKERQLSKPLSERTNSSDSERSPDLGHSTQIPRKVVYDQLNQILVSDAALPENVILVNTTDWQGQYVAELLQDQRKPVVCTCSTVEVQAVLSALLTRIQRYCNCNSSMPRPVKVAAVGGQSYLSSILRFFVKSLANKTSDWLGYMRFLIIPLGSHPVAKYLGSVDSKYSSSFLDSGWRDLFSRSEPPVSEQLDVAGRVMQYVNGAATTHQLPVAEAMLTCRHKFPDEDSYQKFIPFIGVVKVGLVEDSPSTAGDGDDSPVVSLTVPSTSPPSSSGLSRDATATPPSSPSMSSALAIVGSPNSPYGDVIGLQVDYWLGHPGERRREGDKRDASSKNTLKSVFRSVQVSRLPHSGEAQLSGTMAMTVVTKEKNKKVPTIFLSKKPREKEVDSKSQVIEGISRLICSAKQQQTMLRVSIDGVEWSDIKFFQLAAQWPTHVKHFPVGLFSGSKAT
Chain of UniProt Q8NBF2 (Q8NBF2 whole entry, looked up): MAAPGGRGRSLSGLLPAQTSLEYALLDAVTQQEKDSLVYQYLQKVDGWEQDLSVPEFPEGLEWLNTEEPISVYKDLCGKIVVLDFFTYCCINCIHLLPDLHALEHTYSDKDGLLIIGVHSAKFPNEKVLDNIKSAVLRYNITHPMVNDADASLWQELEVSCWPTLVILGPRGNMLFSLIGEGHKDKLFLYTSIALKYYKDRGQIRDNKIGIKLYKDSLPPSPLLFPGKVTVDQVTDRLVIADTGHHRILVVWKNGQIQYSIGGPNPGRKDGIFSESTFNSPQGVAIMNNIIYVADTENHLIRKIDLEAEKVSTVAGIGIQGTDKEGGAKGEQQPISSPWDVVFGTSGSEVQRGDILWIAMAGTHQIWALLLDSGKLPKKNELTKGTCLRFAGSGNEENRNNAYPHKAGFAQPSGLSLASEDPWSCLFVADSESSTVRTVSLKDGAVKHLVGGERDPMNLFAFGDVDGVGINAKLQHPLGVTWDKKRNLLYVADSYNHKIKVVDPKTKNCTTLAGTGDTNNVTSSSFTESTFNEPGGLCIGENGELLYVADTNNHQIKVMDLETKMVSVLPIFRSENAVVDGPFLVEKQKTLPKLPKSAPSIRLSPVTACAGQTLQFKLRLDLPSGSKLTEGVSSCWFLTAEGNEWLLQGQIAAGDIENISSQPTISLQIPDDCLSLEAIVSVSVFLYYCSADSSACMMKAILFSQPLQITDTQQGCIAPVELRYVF

Take NHLRC2 (UniProt Q8NBF2): the log2 fold change was 0.024 in experiment [1]; 0.029 with volasertib; -0.026 in experiment [2]; -0.06 with epoxomicin; -0.037 in experiment [3]; -0.109 in experiment [4]. Moreover, the log2 fold change in experiment [5] is 0.003; in the experiment with rosiglitazone it was 0.01; in experiment [6] it was -0.064; in [7], -0.272 (active); in the experiment with saracatinib, -0.026; with sotrastaurin, 0.039. Also, the log2 fold change with alvocidib is -0.037; with Tubastatin A, -0.072; in [8], -0.055; in the experiment with defactinib it was -0.039; in the experiment with rucaparib it was -0.016; in experiment [9], 0.059. In addition, the log2 fold change is -0.045 with encorafenib and 0.146 in experiment [10].

For the target PACS1 (UniProt Q6VY07), the log2 fold change in [1] was 0; in the experiment with volasertib it was -0.03; in experiment [2], 0.208; with epoxomicin, -0.045; in experiment [3] it was -0.025; in experiment [4] it was -0.006. The log2 fold change in [5] was 0.006; in the experiment with rosiglitazone, 0.039; in experiment [6] it was 0.029; in experiment [7], 0.014; with saracatinib, -0.018; in the experiment with sotrastaurin, -0.043. The log2 fold change with alvocidib is 0.002; with Tubastatin A it was 0.038; in [8], -0.076; in the experiment with defactinib, -0.045; with rucaparib, 0.022; in [9], 0.037. In addition, the results for the log2 fold change (with encorafenib; in experiment [10]) were -0.01 and -0.018, respectively.

As for MXRA7 (UniProt P84157), the log2 fold change in experiment [1] was 0.04; in the experiment with volasertib, 0.08; in [2], -0.11; with epoxomicin, -0.034; in experiment [3] it was 0.038; in experiment [4], -0.042. Besides, the log2 fold change in [5] was 0.124; with rosiglitazone, 0.037; in experiment [6] it was -0.114; in experiment [7] it was 0.113; with saracatinib, 0.127; in the experiment with sotrastaurin, 0.027. Moreover, the log2 fold change with alvocidib was 0.048; with Tubastatin A it was -0.02; in experiment [8], 0.007; with defactinib it was -0.104; with rucaparib, -0.093; in experiment [9], -0.033. In addition, the log2 fold change is 0.008 with encorafenib and -0.025 in experiment [10].

Regarding MT-ND4 (UniProt P03905), the log2 fold change was 0 in experiment [1]; -0.102 with volasertib; -0.028 in experiment [2]; 0 in the experiment with epoxomicin; -0.071 in experiment [3]; 0.391 (active) in experiment [4]. Moreover, the log2 fold change in experiment [5] was -0.025; with rosiglitazone, 0.159; in experiment [6], -0.065; in experiment [7], 0.029; in the experiment with saracatinib it was 0.048; with sotrastaurin it was -0.025. Moreover, the log2 fold change in the experiment with alvocidib was -0.022; with Tubastatin A, 0.061; in experiment [8] it was 0.053; in the experiment with defactinib it was -0.143; in the experiment with rucaparib it was -0.077; in experiment [9], -0.145. For the same target, the log2 fold change was 0.058 in the experiment with encorafenib and 0.057 in experiment [10].

On to NOP2 isoform 4 (UniProt P46087), for which the log2 fold change is 0.196 in experiment [1]; 0.348 with volasertib; -0.03 in experiment [2]; -0.328 in the experiment with epoxomicin; -0.098 in experiment [3]; 0.364 in experiment [4]. The log2 fold change in experiment [5] was -0.346; in the experiment with rosiglitazone it was -0.056; in experiment [6], 0.546; in [7], 0.494; in the experiment with saracatinib it was -0.09; in the experiment with sotrastaurin, -0.007. Besides, the log2 fold change is 0.574 with alvocidib; 0.079 with Tubastatin A; 0.064 in experiment [8]; 1.26 (active) in the experiment with defactinib; 0.673 with rucaparib; 0.115 in [9]. Also, the log2 fold change was 0.238 in the experiment with encorafenib and -0.024 in [10].

As for NSMCE2 (UniProt Q96MF7), the log2 fold change in experiment [1] is 0.072; in the experiment with volasertib it was -0.032; in [2], -0.003; in the experiment with epoxomicin it was -0.089; in experiment [3] it was 0.025; in experiment [4] it was 0.079. In addition, the log2 fold change in [5] was -0.007; with rosiglitazone, 0.119; in [6] it was 0.059; in experiment [7], 0.397 (active); with saracatinib, -0.019; with sotrastaurin, -0.095. The log2 fold change with alvocidib is -0.004; with Tubastatin A it was 0; in experiment [8] it was 0.031; in the experiment with defactinib it was -0.06; with rucaparib, 0.076; in experiment [9], -0.076. For the same target, the log2 fold change in the experiment with encorafenib is -0.001; in experiment [10], 0.025.

Consider NELFA (UniProt Q9H3P2), for which the log2 fold change in experiment [1] is -0.4; with volasertib, -0.868 (active); in [2], 0.341; with epoxomicin, 0.053; in experiment [3] it was -0.105; in [4], -0.139. The log2 fold change is 0.16 in experiment [5]; 0.048 with rosiglitazone; -0.051 in [6]; 0.006 in [7]; 0.004 with saracatinib; -0.023 with sotrastaurin. In addition, the log2 fold change in the experiment with alvocidib is -0.193; in the experiment with Tubastatin A, 0.216; in [8], 0.078; with defactinib, -0.094; in the experiment with rucaparib, 0.261; in experiment [9], -0.014. Further, the log2 fold change in the experiment with encorafenib is -0.039; in experiment [10], -0.213.

The values above are taken from the supplement of paper PMC10849652.
